mHtt clearance: mutant huntingtin protein clearance. HeLa Exon1htt(103Q)mCFP, aggregate imaging; zero = plate's median compound well. inhibition, % at 1.5 µM. actives 0.42% (n = 47,000);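 active means inhibition of aggregate fluorescence above about 70%, also judged a hit by eye on the cell image, limit read from the data, passing the limit was not always enough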;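 further: cells exposed to compound for three days before fixation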
CatB mix inh: human cathepsin B inhibition by mixtures | Purified cathepsin B, AMC dipeptide fluorescence, compound mixtures | actives 0.06% (n = 62,000) | inhibition, %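 (ten-compound pools at 5 µM per compound and 50 µM total)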 | P07858; in the data active means inhibition above about 22%, passing the limit was not always enough;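 further: 0% = enzyme without compound and 100% = no enzyme blank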
CatS block: blocks human cathepsin S protease activity; P25774; recombinant cathepsin S, AMC dipeptide fluorescence, pooled mixtures; inhibition, %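 (tested at 5 µM per compound within 10-compound mixtures)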; actives 0.06% (n = 62,000); AID 501; in the data active means inhibition above about 32%, passing the limit was not always enough;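 further: 0% = enzyme without compound and 100% = blank without enzyme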
Target sequence (P25774 115-331 limits assumed): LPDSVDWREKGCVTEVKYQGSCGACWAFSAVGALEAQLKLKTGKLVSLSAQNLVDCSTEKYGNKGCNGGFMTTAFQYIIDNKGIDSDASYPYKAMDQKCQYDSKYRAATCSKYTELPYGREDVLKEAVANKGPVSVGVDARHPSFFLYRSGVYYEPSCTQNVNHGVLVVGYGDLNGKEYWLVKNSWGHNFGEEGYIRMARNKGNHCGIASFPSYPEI
CatB inh: human cathepsin B inhibition. AID 453. actives 0.1% (n = 63,000). P07858. purified cathepsin B, fluorogenic substrate, fluorescence. inhibition, %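 (tested at 10 µM)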; in the data active means inhibition above about 21%;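 further: 0% = enzyme with no compound and 100% = no enzyme blank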
CatL block: blocks human cathepsin L protease activity; P07711; purified cathepsin L, fluorogenic substrate, fluorescence; inhibition, %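 (tested at 10 µM)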; actives 0.17% (n = 58,000); AID 460; in the data active means inhibition above about 45%;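 further: 0% = enzyme with no compound and 100% = no enzyme blank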
An asterisk follows results filed as active. Most compounds without a hit are left out; they make up all but 0.52% or so of the library.

For Cn1c(=O)c2c(ncn2CCO)n(C)c1=O the results were CatB mix inh 2.8, CatS block 5.4, CatB inh 1.2 and CatL block -2.4.
O=C(NCc1ccc(F)cc1)C1CCC(=O)N1CCc1ccccc1 (stereo unspecified) was read as mHtt clearance inconclusive, CatB mix inh -3.2, CatS block -1.1, CatB inh 42.2* and CatL block 10.6.
`CCOC(=O)C(C(=O)Nc1ccc(C)cc1)C1CCCCC1` (stereo unspecified) gave mHtt clearance 12.4.
Screening COC(=O)Cn1cnc2c(nnn2-c2cccc(Cl)c2)c1=O returned CatB mix inh 0.3, CatS block -8.4 and CatB inh -1.4.
Screening O=C(CCCc1cccs1)Nc1nc2c(s1)CCCC2 returned mHtt clearance 0.4, CatB mix inh 7.3, CatS block 7.2, CatB inh -2.1 and CatL block 48.1*.
For O=C(CSc1nnnn1-c1ccc2c(c1)OCCO2)Nc1nc2c(s1)CCCC2 the results were mHtt clearance 76.9*, CatB mix inh 1.2, CatS block -7.5, CatB inh 0.4 and CatL block -5.8.
O=C(NCCCN1CCc2ccccc2C1)C1CCN(c2nnc(-n3cccc3)s2)CC1 was read as CatB mix inh -10.0, CatS block 2.0, CatB inh -3.7 and CatL block 78.0*.
Cc1nnc(SCC(N)=O)n1CCc1ccccc1 was read as mHtt clearance 71.4*.
Screening CC(=O)N1CN(Cc2ccccn2)Cc2c1sc1c2CCCC1 returned mHtt clearance 82.8*, CatB mix inh 0.1, CatS block -7.3, CatB inh 2.3 and CatL block 4.5.
Screening c1ccn(-c2ccc(N3CCOCC3)cc2)c1 returned mHtt clearance -24.8.
`CCn1c2ccccc2c2cc(NC(=O)CSc3nnc(-c4ccccc4OC)n3N)ccc21` gave mHtt clearance 75.7*, CatB mix inh -0.1, CatS block -4.6, CatB inh -0.1 and CatL block -14.3.
`O=C(NCCCN1CCN(Cc2ccccc2)CC1)C1CCN(c2nnc(-n3cccc3)s2)CC1` gave CatB mix inh 1.0, CatS block 8.5, CatB inh 3.3 and CatL block 63.8*.
`Cc1ccc(C(=O)C(OC(=O)CNS(=O)(=O)c2ccccc2)c2ccccc2)cc1` (stereo unspecified) gave mHtt clearance 34.8.
For NNC(=O)c1cnn(Cc2ccccc2)c1N the results were mHtt clearance 11.9.
For Cc1nnc(SCc2nnc(-c3ccc(Cl)cc3)o2)n1-c1ccccc1 the results were CatB mix inh 3.3, CatS block 4.2, CatB inh 4.3 and CatL block 26.4.
Screening CC1CCN(C(=O)C2CCN(C(=O)c3cc4sccc4n3Cc3ccc(F)cc3)CC2)CC1 returned CatB mix inh 1.3, CatS block -2.2, CatB inh 1.3 and CatL block 54.0*.
For CCOC(=O)CNC(=O)C(Cc1ccccc1)NS(=O)(=O)c1ccc2c(c1)CCC(=O)N2 (stereo unspecified) the results were CatB mix inh 3.6, CatS block 6.9, CatB inh 1.1 and CatL block 24.5.
`CON1C(=O)C(=O)N(OC)C(C)(C)C1C` (stereo unspecified) gave mHtt clearance -21.7.
Screening Cc1cccc2nc(Cn3c(=O)n(CCC(=O)NCc4ccco4)c(=O)c4ccccc43)cc(=O)n12 returned CatB mix inh -2.6, CatS block -3.0, CatB inh -1.8 and CatL block -11.7.
Screening O=C(NCc1ccco1)C(c1ccco1)N(Cc1cccs1)C(=O)Cn1nnc2ccccc21 (stereo unspecified) returned mHtt clearance 83.3*.
For C=CCN=C(C)C1=C(O)CCC1=O the results were mHtt clearance 76.7*, CatB mix inh 6.2, CatS block 1.6, CatB inh 2.1 and CatL block 6.2.
CCCCCC(=O)Nc1ccc2oc(-c3cccnc3)nc2c1 was read as mHtt clearance 70.6*.
Screening CCc1nnc(NC(=O)CSc2nnc3c4ccccc4n(C)c3n2)s1 returned CatB mix inh -9.0, CatS block -0.1, CatB inh 3.4 and CatL block 3.7.
For O=C(CSc1nnc(Cc2cccs2)n1-c1ccc(Cl)cc1)NCc1ccc2c(c1)OCO2 the results were mHtt clearance 62.3.
O=C(CSc1ccc(Cl)cc1Cl)N1CCC(c2nc3ccccc3s2)CC1 was read as mHtt clearance -18.5.
O=C(CSc1nnc(-c2ccccc2)n1Cc1ccco1)Nc1ccc(S(=O)(=O)N2CCCC2)cc1 was read as mHtt clearance 83.8*.

Screening results deposited in PubChem BioAssay by several laboratories.
